TNAP act DEA: activators of human TNAP at intermediate phosphate acceptor; purified TNAP, CDP-star luminescence, 100 mM DEA, 30 min; active compounds read high; scale: 0 levamisole-inhibited, 1 vehicle-only enzyme; AID 813; P05186; activation factor at 20 µM; 64,000 tested, under 10 active;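 active = activation factor of at least 2 at 20 µM, relative to controls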
FXIa inh mix: blocks human factor XIa in pooled compound mixtures | P03951 | purified FXIa, fluorogenic substrate | inhibition, % at 5 µM | 62,000 compounds, 0.19% hits | AID 680;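 note: each value is inhibition by a whole ten-compound pool holding the compound; 0% = enzyme with no mixture and 100% = wells lacking enzyme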
Target sequence (P03951 19-387 limits assumed): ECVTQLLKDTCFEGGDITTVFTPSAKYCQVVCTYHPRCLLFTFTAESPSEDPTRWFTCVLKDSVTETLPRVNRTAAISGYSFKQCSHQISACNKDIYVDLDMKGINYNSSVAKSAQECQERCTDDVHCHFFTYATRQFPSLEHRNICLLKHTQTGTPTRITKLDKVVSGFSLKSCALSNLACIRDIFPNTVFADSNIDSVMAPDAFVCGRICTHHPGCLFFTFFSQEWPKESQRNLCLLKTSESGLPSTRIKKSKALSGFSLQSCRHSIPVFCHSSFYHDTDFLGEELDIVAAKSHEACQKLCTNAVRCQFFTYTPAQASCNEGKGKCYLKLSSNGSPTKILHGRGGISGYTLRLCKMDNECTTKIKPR
Target sequence (P03951 388-625 limits assumed): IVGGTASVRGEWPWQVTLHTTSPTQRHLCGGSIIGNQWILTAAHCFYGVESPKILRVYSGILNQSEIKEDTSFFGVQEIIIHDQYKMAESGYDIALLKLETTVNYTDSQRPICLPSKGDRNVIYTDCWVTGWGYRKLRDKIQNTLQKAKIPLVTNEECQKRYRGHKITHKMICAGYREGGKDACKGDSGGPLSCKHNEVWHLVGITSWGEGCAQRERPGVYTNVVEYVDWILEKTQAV
FXIIa mix inh: factor XIIa (human) inhibition, mixture screen | P00748 | purified FXIIa, fluorogenic substrate, pooled mixtures | inhibition, % at 5 µM | 62,000 compounds, 0.2% hits | AID 684;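 note: 0% = enzyme without compound and 100% = no enzyme blank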
HePTP inh: human HePTP phosphatase inhibition; recombinant HePTP phosphatase activity, OD absorbance; 110,000 compounds, 0.64% hits; AID 521; inhibition, % at 20 µM; P35236; in the data active = inhibition above about 50%;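 note: plate controls were vehicle for no effect and reference inhibitor for full effect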
Calb biofilm kill: kills Candida albicans biofilms; 85,000 compounds, 0.14% hits; inhibition, % at 6 µM; C. albicans biofilm + clotrimazole, Alamar Blue;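 active = inhibition above 20%; inactive = inhibition below 20%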;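 note: preformed 24 hr biofilms exposed to compound for 48 hr; 0% = biofilm without compound and 100% = blank killed by clotrimazole plus chlorhexidine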
D1 mod: D1 dopamine receptor (human) allosteric modulation; HEK293 D1, CRE-luciferase, dopamine EC30 potentiation; actives deviate in either direction; 58,000 compounds, 5.9% hits; B-score at 10 µM; P21728;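 active = luminescence count or its row- and column-corrected plate score outside the 99.7% band of the plate's sample wells, on either side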
Numbers without * were called inactive; ! = not confirmed by another sample. The sample as a whole holds a higher share of hits than the screen did. Cut-off read from the data, not from the text of the source, unless noted: active = inhibition above about 20% (passing the limit was not always enough); inactive = the rest.

What do the screens show for `COc1ccc(S(=O)(=O)n2nc(OC(=O)c3ccccc3)cc2N)cc1`?
TNAP act DEA: 0.9; FXIa inh mix: 28*; FXIIa mix inh: 12; HePTP inh: 10; Calb biofilm kill: -5; D1 mod: 0.29

What do the screens show for `Cn1c(=O)n(C)c2cc(C(N)=O)ccc21`?
TNAP act DEA: 1; FXIa inh mix: 2; FXIIa mix inh: 32*; HePTP inh: 7; Calb biofilm kill: 1; D1 mod: 0.6

What do the screens show for `COc1cc(NC(=O)c2ccc(C)c([N+](=O)[O-])c2)ccc1NC(=O)c1ccco1`?
HePTP inh: 5

What do the screens show for `OC(c1ccc(Br)cc1)C12CN3CN(CN(C3)C1)C2` (stereo unspecified)?
HePTP inh: 104*

How did O=C1C(=O)N(c2cccc(Br)c2)C(c2ccc([N+](=O)[O-])cc2)/C1=C(/O)c1ccccc1 (stereo unspecified) do in these assays?
HePTP inh: 3

What do the screens show for `O=C(N/N=C/C(Br)=C/c1ccccc1)c1cc(-c2ccco2)[nH]n1`?
HePTP inh: 102*

What do the screens show for `FC(F)(F)c1ccc(N/N=C/c2ccc3c(c2)OCO3)nc1`?
HePTP inh: 4

What do the screens show for `O=C(Nc1ccc2nc(-c3ccc(O)cc3)sc2c1)C1CCCCC1`?
HePTP inh: -5

How did COc1cccc(C(=O)OCn2nnc3ccccc3c2=O)c1OC do in these assays?
TNAP act DEA: 0.9; FXIa inh mix: 41; FXIIa mix inh: 3; HePTP inh: 14; D1 mod: 5.2*

What do the screens show for `COc1cc([N+](=O)[O-])cc(/C=N/NC(=O)COc2c(Br)cc(Br)cc2Br)c1O`?
HePTP inh: 79*

Results for COc1ccc(Nc2nc(N3CCCC3)c3ccccc3n2)cc1 ?
TNAP act DEA: 1.1; FXIa inh mix: 3; FXIIa mix inh: 14; HePTP inh: 10; Calb biofilm kill: 6; D1 mod: -6.9*

How did CCOC(=O)c1ccc(NC(=O)CCC(=O)OC)cc1 do in these assays?
TNAP act DEA: 1; FXIa inh mix: -5; FXIIa mix inh: -14; HePTP inh: 1; Calb biofilm kill: 2; D1 mod: 0.33

Results for CNc1oc(-c2cccs2)nc1C#N ?
TNAP act DEA: 0.9; FXIa inh mix: 2; FXIIa mix inh: 4; HePTP inh: 4; Calb biofilm kill: 3

How did CCCOC(=O)c1c(NC(=O)c2c(-c3ccccc3)noc2C)sc2c1CCCCC2 do in these assays?
HePTP inh: -7

How did O=c1cc(-c2cc(O)c3c(O)c4ccccc4c(O)c3c2O)c(=O)c2c(=O)c3ccccc3c(=O)c1=2 do in these assays?
HePTP inh: 84*

How did CN(C1CCCCC1)S(=O)(=O)c1ccc(C(=O)O)cc1 do in these assays?
TNAP act DEA: 1; FXIa inh mix: -1; FXIIa mix inh: -3; HePTP inh: 4; Calb biofilm kill: 25*; D1 mod: 1.6

Results for Cc1ccc(C(=O)CC(O)(c2ccccc2)C(F)(F)F)cc1 (stereo unspecified) ?
HePTP inh: 9

What do the screens show for `Clc1ccccc1OCCn1ccnc1`?
TNAP act DEA: 0.9; FXIa inh mix: 0; FXIIa mix inh: 1; HePTP inh: -4; Calb biofilm kill: 12; D1 mod: 0.049

Results for CC(=O)NC1=NC(=O)/C(=C\c2ccc(Br)o2)S1 ?
HePTP inh: 102*

How did COc1cc(C2C(C(C)=O)=C(O)C(=O)N2c2ccc(C)cc2)ccc1O (stereo unspecified) do in these assays?
Calb biofilm kill: 4

Results for CCOC(=O)C1CCN(c2c(N(C)Cc3ccco3)c(=O)c2=O)CC1 ?
TNAP act DEA: 0.9; FXIa inh mix: -2; FXIIa mix inh: -18; HePTP inh: 3; Calb biofilm kill: 22*; D1 mod: -0.26

What do the screens show for `O=C(c1ccco1)N(O)c1ccccc1`?
HePTP inh: -1

What do the screens show for `COc1ccc(-c2cc3ccccc3oc2=O)cc1OC`?
HePTP inh: 3

Results for CCc1ccc(N(C)S(=O)(=O)c2ccc3[nH]cc(C(=O)NCCN4CCOCC4)c(=O)c3c2)cc1 ?
Calb biofilm kill: 46*

How did O=S(=O)(c1cccs1)N1CN(CC2CCCO2)c2nc3ccccc3nc21 (stereo unspecified) do in these assays?
TNAP act DEA: 0.9; FXIa inh mix: -4; FXIIa mix inh: 6; HePTP inh: 6; Calb biofilm kill: -2

How did CC(=O)Nc1ccc(C(=O)NC(CC(=O)O)c2ccc(Cl)cc2)cc1 (stereo unspecified) do in these assays?
Calb biofilm kill: 2

What do the screens show for `O=C(/C=C/c1ccco1)Nc1cc(Cl)ccc1Cl`?
HePTP inh: 55*

What do the screens show for `O=C1NC(=O)/C(=C/c2ccc(-c3ccc(O)c(C(=O)O)c3)o2)S1`?
HePTP inh: 102*

What do the screens show for `CCOc1ccc2nc(NC(=O)C3CCN(S(=O)(=O)c4cnc[nH]4)CC3)sc2c1`?
TNAP act DEA: 1; FXIa inh mix: 9; FXIIa mix inh: -1; HePTP inh: 8; Calb biofilm kill: 4; D1 mod: 0.55

How did COc1ccc(-n2cnc3c(sc4nccc(N(C)C)c43)c2=O)cc1 do in these assays?
TNAP act DEA: 1; FXIa inh mix: -1; FXIIa mix inh: -17; HePTP inh: 105*!; Calb biofilm kill: 9; D1 mod: -0.61

How did CCc1ccccc1OCCCCN1CCCC1 do in these assays?
TNAP act DEA: 0.9; FXIa inh mix: -12; FXIIa mix inh: -22; HePTP inh: 4; Calb biofilm kill: -2; D1 mod: -3.1*

How did Cc1ccc2c(COC(=O)C3=COCCO3)cc(=O)oc2c1 do in these assays?
TNAP act DEA: 1.1; FXIa inh mix: 5; FXIIa mix inh: 4; HePTP inh: -10; Calb biofilm kill: 0; D1 mod: -4.8*

What do the screens show for `COc1ccccc1NC=C1C(=O)OC2(CCCCC2)OC1=O`?
TNAP act DEA: 1; FXIa inh mix: 0; FXIIa mix inh: 0; HePTP inh: -10; Calb biofilm kill: 2; D1 mod: -6.9*

Results for COc1ccc(/C=C2\C(=O)NC(=O)N(c3ccc(C)c(C)c3)C2=O)cc1Br ?
HePTP inh: -10

What do the screens show for `CC1(C)CC(=O)c2cnc(NC(=O)CSc3nc4ccccc4o3)nc2C1`?
TNAP act DEA: 0.9; FXIa inh mix: 2; FXIIa mix inh: 7; HePTP inh: 1; Calb biofilm kill: 6; D1 mod: -0.0083

How did COc1ccc(C2=N/C(=C\N(C)C)C(=O)O2)cc1 do in these assays?
HePTP inh: -14

Results for Cc1ccc2nsnc2c1S(=O)(=O)N(Cc1cc2cccc(C)c2[nH]c1=O)CC1CCCO1 (stereo unspecified) ?
TNAP act DEA: 0.8; FXIa inh mix: 2; FXIIa mix inh: -2; HePTP inh: 13; Calb biofilm kill: 3; D1 mod: -5.1*

Compound activity: PubChem BioAssay, several laboratories
